A word on the inhibition: it is the drop in the measured response relative to a control, in per cent.

Among the data in ChEMBL document CHEMBL3433997, “St. Jude Leishmania screening dataset” (2016) are inhibition values, retold here.

The assay addresses Glucose transporter (Leishmania mexicana) (UniProt O61059). Briefly: ST_JUDE_LEISH: Cytotoxicity at 2uM final concentration against transgenic Leishmania Mexicana promastigotes LmGT2 that are glucose transport deficient and complemented with the L. Mexicana glucose transporter 2. Activity is measured by DNA content using SYBR green in vitro. The assay is classed as functional.
Regarding `Nc1nccc2ccc(-c3ccsc3)cc12`, the inhibition amounted to 4.09%. `Cc1cc(=NN=Cc2cccc(F)c2)c2cc(F)ccc2[nH]1`: the inhibition came out at 4.81%. The same measure for `Fc1ccc2[nH]c(-c3cccc(-c4ccc(CNCc5cnn(-c6ccccc6)n5)cc4)c3)nc2c1`: 0.03%. Under `O=C(O)Cc1ccc(-c2c[nH]c3ncc(-c4cccc5ncccc45)cc23)cc1` stands 0.63%; under `Cc1nc(-c2nc(NCCc3cnccn3)ncc2-c2ccsc2)sc1C`, -2.39%. The same measure for `COc1cccc2c1CCN(CCN1CCC(CNC(=O)c3ccc(-c4ccc(C#N)cc4)cc3)CC1)C2`: 1.38%. Turning to `O=C(/C=C/c1ccc(Cl)c(Cl)c1)NCCCCCN1CCC(NC(=O)Nc2ccc(F)c(F)c2)CC1`, the inhibition is -2.11%. Under `NCC1CCCN1Cc1ccc(-c2ccc(-c3nc4ccccc4[nH]3)s2)cc1` (centres undefined) stands -0.41%; under `COc1ccc(NC(=O)NCC2CCCN(CCCCCNC(=O)/C=C/c3ccc(Cl)c(Cl)c3)C2)c(OC)c1` (centres undefined), 0.18%. The same measure for `Cc1cccc2nc(-c3cccc(-c4cccc(NC(=O)Nc5ccccc5)c4)c3)[nH]c12`: 3.26%; for `COc1ccc(C(=O)Nc2ccc(-c3ccc([N+](=O)[O-])cc3)cc2)cc1CCCN(C)C`: 2.45%.

On to `Cc1cccc2nc(-c3cccc(-c4cccc(NC(=O)Nc5ccc(F)c(F)c5F)c4)c3)[nH]c12`, for which the inhibition turned out to be 2.44%. Under `Cc1cccc2c(CON3C(N)=NC(N)=NC3(C)C)cccc12` stands 1.51%; under `CCCCCCCN1CCC(CC(=O)Nc2ccnc3ccc(OC)cc23)CC1`, 6.34%. Under `CCCCCCN1CCCN(Cc2ccc(C(=O)Nc3cccc(CC)c3)cc2)CC1` stands 8.83%. As for `Cc1nc(-c2nc(N3CCC(C(N)=O)CC3)ncc2-c2ccsc2)sc1C`, the inhibition is 6.73%. The same measure for `Cc1ccc(Nc2cc(C)nn2-c2nc(C)cc(O)n2)cc1`: 67.6%. The same measure for `Oc1c(C=Nn2cnnc2)sc2ccccc12`: 11.2%; for `CCCCN(CCCC)C(=N)c1cccc2c1CCCC2`: 2.45%; for `O=C(Cn1c(CCc2cccc(F)c2F)nc(=O)c2ccccc21)N(CCN1CCCC1)Cc1ccc(-c2ccc(C(F)(F)F)cc2)cc1`: -4.3%.

`CN(C)CCCn1cncc1-c1ccc2ncnc(Nc3ccc(OCc4ccccc4)cc3)c2c1`: the inhibition came out at 7.01%. Take `Cc1cc(NC(=O)Nc2ccc3sccc3c2)c2ccccc2n1`: the inhibition was 0.53%. Consider `COc1c(C2CCN(CCCCNC(=O)c3ccc(-c4ccc(NC(=O)C(F)(F)F)cc4)cc3)CC2)ccc2c1CCCC2`, for which the inhibition was found to be 0.3%. As to `CCCCn1c(=N)c(C(=O)NCc2cccnc2)cc2c(=O)n3cccc(C)c3nc21`, the inhibition turned out to be 2.74%. The same measure for `CC(=O)Nc1nc(C(=O)Nc2cccc(-c3cccc(-c4nc5cccc(C)c5[nH]4)c3)c2)cs1`: 14.6%; for `CCOc1ccc2nc(NC(=O)c3csnn3)sc2c1`: -1.06%; for `O=C(/C=C/c1ccc(Cl)c(Cl)c1)N1CCC(CN2CCC(c3c[nH]c4ccncc34)CC2)CC1`: 5.44%. The same measure for `O=C(Nc1cccc(-c2ccc(-c3nc4cc(F)ccc4[nH]3)cc2)c1)c1csnn1`: 11.1%; for `COc1ccc(NC(=O)/C=C/c2ccccc2Cl)cc1OCCN1CCC(NC2CC2)CC1`: 4.32%; for `COc1ccc2[nH]ccc(=NN=Cc3ccncc3)c2c1`: 3.39%. With `Cn1c(N)cc(-c2ccc(Br)cc2)c2c(=O)nc(N)nc1-2`, the inhibition was found to be 5.76%. Under `CCOC(=O)c1cn(CC)c2cc(N3CCCCC3)c(F)cc2c1=O` stands 4.37%; under `CCN(CC)CCNC(=O)c1ccc(N/C=C2\C(=O)Nc3ccc(S(=O)(=O)Cc4c(Cl)cccc4Cl)cc32)cc1`, -1.08%; under `CC1(C)[C@H]2CC[C@@H](CNc3nc(NCCc4c[nH]cn4)nc(Nc4ccc(Oc5ccccc5)cc4)n3)[C@@H]1C2`, -1.61%. The same measure for `CCCCCN1CCCC1CNS(=O)(=O)c1cccc(C(=O)Nc2cccc(C#N)c2)c1` (centres undefined): 3.88%; for `Cn1cnc2nc(NCCc3ccccc3)nc(NCc3cccc4ccccc34)c21`: -1.12%; for `O=C(Nc1ccc(Cl)cc1)c1ccc(CN2CCCN(Cc3cccc(O)c3)CC2)cc1`: 2.47%. With `CC1CCN(C(=O)CSc2nc(-c3ccc(C(C)C)cc3)no2)CC1`, the inhibition is 6.14%. The same measure for `CC(C)c1ccc(-c2noc(SCC(=O)N(C)c3ccc(F)cc3)n2)cc1`: -0.55%.
